Laboratory results: the supplement of paper PMC8975748
Where a name gives a salt, the structure may show the parent alone.

The compounds below were run on Saccharomyces cerevisiae BY4741 SeMeCo community (assay: z-score of subpopulation abundance vs DMSO median, subpopulation auxotrophic for HLUM; higher = larger share of this subpopulation than in DMSO controls). Settings: 10 µM; 24 h; SM minimal medium; subpopulation (auxotrophy): HLUM.
Protocol: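 Fluorescent four-plasmid SeMeCo (self-establishing metabolically cooperating S. cerevisiae BY4741 community; plasmids pH-mRuby2, pL-mWasabi, pU-eCFP, pM-TagRFP657) was grown 24 h in minimal SM medium with each Selleck FDA-approved drug at 10 µM in 384-well plates. Cells were fixed and imaged by high-content confocal microscopy. For each auxotrophic subpopulation (and the prototroph), a z-score gives the deviation from the DMSO vehicle-control population median.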

| SMILES | z-score of subpopulation abundance |
| --- | --- |
| NC[C@H]1O[C@H](O[C@H]2[C@H](O[C@@H]3O[C@H](CO)[C@@H](O)[C@H]3O)[C@@H](O)[C@H](N)C[C@@H]2N)[C@H](N)[C@@H](O)[C@@H]1O [Ribostamycin Sulfate] | 0.36 |
| CO[C@H]1O[C@@H]2O[C@@]3(C)CC[C@H]4[C@H](C)CC[C@@H]([C@H]1C)[C@@]24OO3 [Artemether] | 0.11 |
| CN(C)CCOc1ccc(/C(=C(/CCCl)c2ccccc2)c2ccccc2)cc1 [Toremifene Citrate] | -0.23 |
| CC(=O)NS(=O)(=O)c1ccc(N)cc1 [Sulfacetamide Sodium] | 0.37 |
| CCC1(C)CC(=O)NC1=O (stereo not given) [Ethosuximide] | 0.48 |
| Cc1ncc([N+](=O)[O-])n1CCOC(=O)c1ccccc1 [Metronidazole Benzoate] | -0.51 |
| NCCc1ccc(O)c(O)c1 [Dopamine HCl] | -0.04 |
| Nc1ccc(/N=N/c2ccccc2)c(N)n1 [Phenazopyridine HCl] | -0.54 |
| O=C1CN(/N=C/c2ccc(-c3ccc([N+](=O)[O-])cc3)o2)C(=O)N1 [Dantrolene sodium] | 0.72 |
| CCCN1CCCC[C@H]1C(=O)Nc1c(C)cccc1C [Ropivacaine HCl] | 0.18 |
| O=c1[nH]c2ccccc2n1CCN1CCN(c2cccc(C(F)(F)F)c2)CC1 [Flibanserin] | -0.98 |
| Cc1c(-c2ccccc2)oc2c(C(=O)OCCN3CCCCC3)cccc2c1=O [Flavoxate HCl] | 1.01 |
| COCCCOc1ccnc(C[S+]([O-])c2nc3ccccc3[nH]2)c1C (stereo not given) [Rabeprazole] | 0 |
| CCC[S+]([O-])c1ccc2[nH]c(NC(=O)OC)nc2c1 (stereo not given) [Albendazole Oxide] | -1.11 |
| Clc1ccccc1C(c1ccccc1)(c1ccccc1)n1ccnc1 [Clotrimazole] | 9.79 |
| O=C(c1ccc(OCCN2CCCCC2)cc1)c1c(-c2ccc(O)cc2)sc2cc(O)ccc12 [Raloxifene] | 0.09 |
| Cc1c[nH]c(=O)[nH]c1=O [Thymine] | 0.51 |
| C#C[C@]1(O)CC[C@H]2[C@@H]3CCc4cc(OC5CCCC5)ccc4[C@H]3CC[C@@]21C [Quinestrol] | 0.63 |
| CCOC(=O)c1ccc(N)cc1 [Benzocaine hydrochloride] | 0.01 |
| CC[C@H](C)C[C@H](C)CCCCCCCCC(=O)N[C@H]1C[C@@H](O)[C@@H](NCCN)NC(=O)[C@@H]2[C@@H](O)CCN2C(=O)[C@H]([C@H](O)CCN)NC(=O)[C@H]([C@H](O)[C@@H](O)c2ccc(O)cc2)NC(=O)[C@@H]2C[C@@H](O)CN2C(=O)[C@H]([C@@H](C)O)NC1=O [Caspofungin Acetate] | 127 |

| SMILES | z-score of subpopulation abundance |
| --- | --- |
| CCOC(=O)C1=C(C)NC(C)=C(C(=O)OC)C1c1cccc([N+](=O)[O-])c1 (stereo not given) [Nitrendipine] | -1.04 |
| C=C1CCC2C(C)(CO)C(O)CCC2(C)C1CC=C1C=COC1=O (stereo not given) [Dehydroandrographolide] | 0.91 |
| COc1ccc(C[C@H](N)C(=O)N[C@H]2[C@@H](O)[C@H](n3cnc4c(N(C)C)ncnc43)O[C@@H]2CO)cc1 [Puromycin 2HCl] | -0.22 |
| CN1CCN2c3ncccc3Cc3ccccc3C2C1 (stereo not given) [Mirtazapine] | -0.87 |
| Cc1cccc(C)c1NC(=O)C1CCCCN1C (stereo not given) [Mepivacaine] | -0.41 |
| CN1CCCN=C1/C=C/c1cccs1 [Pyrantel Pamoate] | -0.17 |
| O=C(O[C@H]1CN2CCC1CC2)N1CCc2ccccc2[C@@H]1c1ccccc1 [Solifenacin succinate] | 0.94 |
| O=C(c1ccccc1)c1ccc2n1CCC2C(=O)O (stereo not given) [Ketorolac tromethamine salt] | -0.11 |
| CC1=C(C(=O)O)N2C(=O)[C@@H](NC(=O)[C@H](N)c3ccccc3)[C@H]2SC1 [Cephalexin] | -0.42 |
| C[C@@H]1CN(c2c(F)c(N)c3c(=O)c(C(=O)O)cn(C4CC4)c3c2F)C[C@H](C)N1 [Sparfloxacin] | -0.92 |
| Nc1c(CC(=O)O)cccc1C(=O)c1ccc(Br)cc1 [Bromfenac Sodium] | 0.3 |
| CN1CCN(C2=Nc3cc(Cl)ccc3Nc3ccccc32)CC1 [Clozapine] | -0.29 |
| CCCN[C@H]1CCc2nc(N)sc2C1 [Pramipexole dihydrochloride] | 0 |
| CCCCCCCCc1ccc(CCC(N)(CO)CO)cc1 [Fingolimod] | -1.27 |
| CN(C)C(=O)COC(=O)Cc1ccc(OC(=O)c2ccc(NC(=N)N)cc2)cc1 [Camostat Mesilate] | -0.69 |
| CN(C)C[C@@H]1CCn2cc(c3ccccc32)C2=C(C(=O)NC2=O)c2cn(c3ccccc23)CCO1 | 0.34 |
| N=C(N)NC(=N)N1CCOCC1 [Moroxydine HCl] | -0.61 |
| CCOC(=O)C1=C[C@]2(CC)CCCN3CCc4c(n1c1ccccc41)[C@@H]32 [Vinpocetine] | 0.54 |
| COC(=O)C1=C(C)NC(C)=C(C(=O)OCCN2CCN(C(c3ccccc3)c3ccccc3)CC2)C1c1cccc([N+](=O)[O-])c1 (stereo not given) [Manidipine 2HCl] | 0.77 |
| CC(=O)[C@H]1CC[C@H]2[C@@H]3CC=C4C[C@@H](O)CC[C@]4(C)[C@H]3CC[C@]12C [Pregnenolone] | 0.21 |
